Results on eight molecules are retold here after PubChem BioAssay (NCI).

Among the test systems are NCI-H23 lung; NCI-H226 lung; NCI-H322M lung; HOP-62 NSCLC; NCI-H460 lung; HOP-92 NSCLC; NCI-H522 lung; A549/ATCC NSCLC; 786-0 renal; COLO 205 colon; DU-145 prostate; K-562 leukemia; MALME-3M melanoma; MDA-MB-231 breast; RXF 393 renal; SF-268 CNS; SF-295 CNS; SF-539 CNS; UACC-257 melanoma; M14 melanoma.
Common to all, as to assay: NCI-60 one-dose screen, 48 h (100 = growth as untreated, 0 = no growth, -100 = all killed)
Conditions in all cases: 10 µM unless noted

Compounds without any hit were thinned out: in the full panel of roughly 83,000, 20% have a hit.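 48-hour exposure, single concentration, 96-well plates; percent growth endpoint where 0 means no net growth. Active: below 10.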 Values without a mark were called inactive. Calls of active or inactive are those of the source.

As to `CCCCNc1nc(NN2C(=O)c3cccc4cccc(c34)C2=O)nc(-n2cnc3ccccc32)n1`, the growth in the test with NCI-H23 lung was 88.7%; in the test on NCI-H226 lung it was 54.9%; with NCI-H322M lung it was 92.7%; with HOP-62 NSCLC, 97.4%; in the test on NCI-H460 lung it was 102%; with HOP-92 NSCLC it was 60.3%. Besides, the growth in the test with NCI-H522 lung is 89.5%; in the test on A549/ATCC NSCLC, 89.4%; with 786-0 renal, 97.7%; in the test with COLO 205 colon it was 107%; with DU-145 prostate, 98.6%; with K-562 leukemia it was 34%. Besides, the growth was 105% in the test on MALME-3M melanoma; 87.8% in the test with MDA-MB-231 breast; 74.8% with RXF 393 renal; 89.9% with SF-268 CNS; 88.9% in the test with SF-295 CNS; 75.9% with SF-539 CNS. Further, the values for the growth in the test on UACC-257 melanoma and in the test on M14 melanoma were 99% and 103%, respectively.
As to `OC(COc1ccccc1)CN1CCN(c2ccc(Cl)cc2)CC1` (centres undefined), the growth was 95% in the test with NCI-H23 lung; 95.3% with NCI-H226 lung; 115% in the test with NCI-H322M lung; 123% in the test with HOP-62 NSCLC; 105% with NCI-H460 lung; 80.5% in the test on HOP-92 NSCLC. Besides, the growth with NCI-H522 lung is 98.3%; in the test with A549/ATCC NSCLC, 87.1%; with 786-0 renal, 102%; in the test on COLO 205 colon it was 99.3%; in the test on DU-145 prostate, 110%; in the test on K-562 leukemia it was 73.8%. Moreover, the growth is 128% with MALME-3M melanoma; 94% in the test with MDA-MB-231 breast; 113% in the test on RXF 393 renal; 99.4% in the test with SF-268 CNS; 111% with SF-295 CNS; 116% in the test with SF-539 CNS. In addition, the growth was 87.7% in the test with UACC-257 melanoma and 101% with M14 melanoma.
With `NC[C@@H]1O[C@H](O[C@@H]2[C@@H](CO)OC(O[C@@H]3[C@@H](O)[C@H](N)C[C@H](N)[C@H]3OC3O[C@H](CN)[C@@H](O)[C@H](O)[C@H]3N)[C@@H]2O)[C@H](N)[C@@H](O)[C@@H]1O` (some centres undefined), the growth in the test on NCI-H23 lung is 100%; in the test on NCI-H226 lung, 109%; with NCI-H322M lung, 120%; in the test with HOP-62 NSCLC, 115%; in the test on NCI-H460 lung, 105%; in the test with HOP-92 NSCLC it was 125%. Besides, the growth is 111% with NCI-H522 lung; 105% in the test on A549/ATCC NSCLC; 101% in the test on 786-0 renal; 115% in the test with COLO 205 colon; 112% in the test on DU-145 prostate; 113% in the test on K-562 leukemia. The growth with MALME-3M melanoma is 105%; in the test with MDA-MB-231 breast it was 104%; with RXF 393 renal it was 114%; with SF-268 CNS, 113%; with SF-295 CNS it was 107%; in the test on SF-539 CNS it was 89.3%. Also, the growth in the test with UACC-257 melanoma is 106%; in the test with M14 melanoma it was 104%.
For `COc1cccc(Oc2ccccc2NC(=O)CNC(=O)c2cccc3ccccc23)c1`, the growth in the test with NCI-H23 lung is 31.6% [5 µM]; with NCI-H226 lung it was 53.7% [5 µM]; in the test with NCI-H322M lung, 32.6% [5 µM]; in the test with HOP-62 NSCLC it was 35.3% [5 µM]; with NCI-H460 lung it was 6.08% [5 µM] (active); in the test on HOP-92 NSCLC, 31.6% [5 µM]. For the same molecule, the growth in the test on NCI-H522 lung is -10.3% [5 µM] (active); with A549/ATCC NSCLC, 26.8% [5 µM]; in the test on 786-0 renal it was 28.4% [5 µM]; in the test on COLO 205 colon it was -13.5% [5 µM] (active); in the test on DU-145 prostate, 5.14% [5 µM] (active); in the test with K-562 leukemia, 11.8% [5 µM]. Further, the growth in the test with MALME-3M melanoma is 51.3% [5 µM]; in the test with MDA-MB-231 breast it was 7.29% [5 µM] (active); in the test on RXF 393 renal it was 52.4% [5 µM]; in the test on SF-268 CNS it was 34.6% [5 µM]; in the test with SF-295 CNS, 14.6% [5 µM]; with SF-539 CNS it was -7.85% [5 µM] (active). Moreover, the results for the growth in the test on UACC-257 melanoma and with M14 melanoma were 83.6% [5 µM] and -6.36% [5 µM] (active), respectively.
Turning to `COc1cc(CCC[P+](c2ccccc2)(c2ccccc2)c2ccccc2)c(OC)c(OC)c1OC`, the growth with NCI-H23 lung was 77.9%; in the test on NCI-H226 lung it was 88.8%; in the test on NCI-H322M lung it was 83.3%; in the test on HOP-62 NSCLC, 82.1%; in the test on NCI-H460 lung it was 82.2%; in the test on HOP-92 NSCLC, 61.8%. In addition, the growth in the test on NCI-H522 lung is 71.9%; in the test on A549/ATCC NSCLC it was 78.2%; in the test with 786-0 renal, 75.3%; with COLO 205 colon, 105%; with DU-145 prostate it was 79.6%; in the test with K-562 leukemia, 39.8%. Besides, the growth in the test with MALME-3M melanoma was 53.7%; in the test with MDA-MB-231 breast, 61.5%; in the test on RXF 393 renal, 54.2%; in the test with SF-268 CNS it was 64.7%; with SF-295 CNS, 82.5%; with SF-539 CNS, 57.7%. Besides, the growth in the test with UACC-257 melanoma is 60.7%; with M14 melanoma it was 62%.
For `O=C(Nc1c2ccccc2nc2ccccc12)c1ccccc1CN1C(=O)c2ccccc2C1=O`, the growth with NCI-H23 lung is 28.6%; with NCI-H226 lung it was 40.2%; with NCI-H322M lung, 21%; in the test with HOP-62 NSCLC, 37.4%; with NCI-H460 lung, 3.79% (active); in the test on HOP-92 NSCLC, 38.5%. The growth with NCI-H522 lung was 23.7%; in the test on A549/ATCC NSCLC it was 18.8%; in the test with 786-0 renal, 38.9%; in the test with COLO 205 colon, 9.84% (active); in the test on DU-145 prostate it was 27.3%; in the test with K-562 leukemia, 22.8%. Moreover, the growth is 31.2% with MALME-3M melanoma; 34.3% with MDA-MB-231 breast; 43.9% with RXF 393 renal; 34.3% with SF-268 CNS; 31.7% with SF-295 CNS; 21.6% in the test with SF-539 CNS. For the same molecule, the growth in the test with UACC-257 melanoma was 38.5%; in the test with M14 melanoma, 21%.
Regarding `CC1Cc2c(ncn3c(-c4ccc(F)cc4)nnc23)N(C)c2ccccc21` (centres undefined), the growth in the test with NCI-H23 lung was 73.4%; in the test with NCI-H226 lung it was 33.2%; with NCI-H322M lung, 2.19% (active); with HOP-62 NSCLC, 59.5%; with NCI-H460 lung it was 5% (active); in the test with HOP-92 NSCLC, 35.9%. Further, the growth in the test on NCI-H522 lung was 63%; with A549/ATCC NSCLC, 16.3%; in the test with 786-0 renal, 29.9%; in the test with COLO 205 colon, 43.6%; in the test with DU-145 prostate, 63.8%; with K-562 leukemia, 70.4%. For the same molecule, the growth in the test on MALME-3M melanoma is 37.4%; in the test with RXF 393 renal, 66.4%; in the test with SF-268 CNS, 56.6%; in the test on SF-295 CNS, 74.1%; in the test with SF-539 CNS it was 74.9%; with UACC-257 melanoma it was 69.7%. Also, the growth with M14 melanoma was 59.4%.
As for `O=c1c2cc(F)ccc2sc2c(N3CCCCC3)nc3ccccc3c12`, the growth in the test on NCI-H23 lung was 95.8%; in the test with NCI-H226 lung, 86%; in the test with NCI-H322M lung it was 90.1%; in the test on HOP-62 NSCLC it was 99.3%; with NCI-H460 lung it was 109%; in the test with HOP-92 NSCLC, 84.2%. In addition, the growth is 98.5% in the test on NCI-H522 lung; 96.2% in the test on A549/ATCC NSCLC; 95.8% in the test on 786-0 renal; 106% in the test on COLO 205 colon; 107% with DU-145 prostate; 112% in the test on K-562 leukemia. The growth in the test on MALME-3M melanoma is 104%; in the test with MDA-MB-231 breast, 98.9%; in the test with RXF 393 renal it was 104%; in the test with SF-268 CNS, 102%; in the test with SF-295 CNS, 101%; in the test with SF-539 CNS, 102%. For the same molecule, the growth is 97.3% with UACC-257 melanoma and 96.8% in the test on M14 melanoma.
